The source of these data is PubChem BioAssay AID602377 (National Center for Advancing Translational Sciences (NCATS), 2012).

Activity calls are given as the source filed them. Calls come from the whole dose curve; as a rule, active = well fitted activation curve with a large enough effect; inactive = flat fitted curve, though single readings scatter.

Chain of Pyruvate kinase PKM (Homo sapiens) (P14618 whole entry, looked up, canonical isoform): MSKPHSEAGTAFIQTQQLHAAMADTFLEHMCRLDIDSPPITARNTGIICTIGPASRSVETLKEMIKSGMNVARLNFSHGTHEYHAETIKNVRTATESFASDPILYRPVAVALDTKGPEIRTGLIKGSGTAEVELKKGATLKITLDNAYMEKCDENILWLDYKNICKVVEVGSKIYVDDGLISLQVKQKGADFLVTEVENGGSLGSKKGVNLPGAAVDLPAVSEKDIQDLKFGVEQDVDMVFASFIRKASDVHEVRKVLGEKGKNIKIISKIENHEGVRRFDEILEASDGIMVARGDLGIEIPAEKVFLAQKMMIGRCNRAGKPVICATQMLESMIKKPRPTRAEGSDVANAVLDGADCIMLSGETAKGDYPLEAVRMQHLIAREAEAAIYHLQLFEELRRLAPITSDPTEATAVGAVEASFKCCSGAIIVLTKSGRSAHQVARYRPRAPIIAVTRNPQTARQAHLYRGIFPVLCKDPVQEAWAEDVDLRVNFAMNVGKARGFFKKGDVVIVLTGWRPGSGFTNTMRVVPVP

This test addresses Pyruvate kinase PKM (Homo sapiens) (UniProt P14618). Briefly: qHTS for Activators of Human Muscle Isoform Pyruvate Kinase: Extended Characterization Using A Lactate Dehydrogenase (LDH) Assay. Particulars: purified hPK-M2, LDH-coupled NADH fluorescence kinetic. From the text:
Human pyruvate kinase muscle 2 (hPK-M2)enzyme was supplied as a highly purified (>95% pure) preparation from Harvard Medical School and a secondary assay was used to evaluate compounds. This assay couples the formation of pyruvate from hPK-M2 using lactate dehydrogenase (LDH) and NADH. The depletion of NADH is followed in a fluorescent-based kinetic assay that follows the formation of pyruvate to lactate, as catalyzed LDH (described by Hannaert et al., 2002)1 Pyruvate kinase substrates, PEP and ADP, were present in the assay at 0.1 mM and 4 mM respectively. In this kinetic assay initial rates were determined by following the fluorescence of NADH depletion. NIH Chemical Genomics Center [NCGC] NIH Molecular Libraries Probe Centers Network [MLPCN] MLPCN Grant: MH085679 Assay Submitter (PI): Matthew G. Vander Heiden, Harvard Medical School
Three uL of substrate mix (final concentration, 50 mM Tris-Cl pH 8.0, 200 mM KCl, 15 mM MgCl2, 0.1 mM PEP, 4.0 mM ADP, and 0.2 mM NADH) was dispensed into black-solid 1536 well plates. 23 nL of compounds were delivered by a pin tool and 1 uL of enzyme mix (final concentrations, 10 nM hPK-M2 and 1 uM of LDH) was added. Plates were immediately placed in ViewLux (Perkin Elmer) and NADH fluorescence was determined at 30 second exposure intervals for between 3 and 6 minutes. Data were normalized to the uninhibited and EC100 activation using known activators such as fructose-bis-phosphate.
In the case of `COc1cccc(Cn2ncc3c4sc(S(C)=O)cc4n(C)c3c2=O)c1` (stereo not given), the Potency is 146 nM (active). With `Cc1cc2c(s1)c1cnn(Cc3ccc(F)cc3F)c(=O)c1n2C` the figure was 224 nM (active). Turning to `Cc1cc2c(s1)c1cnn(Cc3c(Cl)ccc(C)c3F)c(=O)c1n2C`, the Potency is 562 nM (active).

Take `Cc1cc2c(s1)c1cnn(Cc3cc(F)c(F)cc3F)c(=O)c1n2C`: the Potency was 398 nM (active). Take `Cc1cc2c(s1)c1cnn(Cc3cc(F)ccc3F)c(=O)c1n2C`: the Potency was 447 nM (active).
